# Results as given in PubChem BioAssay AID1259341 (Broad Institute, 2017).
# A number with no mark means an inactive call. Calls of active or inactive are those of the source.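 How the source made its calls: active means activity change under -35% in any replicate well, with more than 20 beads read in that well; inactive means the rest.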
# Target: Caspase recruitment domain-containing protein 9 (Homo sapiens) + E3 ubiquitin-protein ligase TRIM62 (Homo sapiens) (UniProt Q9H257+Q9BVG3)
# Assay: disruptors of CARD9-TRIM62 binding, primary screen, cell lysate, HEK293FT lysates, Luminex bead ELISA (AID 1259341);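 further: PE anti-Flag signal of Flag-CARD9 captured by myc-TRIM62 beads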
# Conditions: PE fluorescence, stronger effect = lower value, concentration not given here
# Sequence of Caspase recruitment domain-containing protein 9 (Homo sapiens) + E3 ubiquitin-protein ligase TRIM62 (Homo sapiens) (Q9BVG3 whole entry, looked up, the tested form may be a part): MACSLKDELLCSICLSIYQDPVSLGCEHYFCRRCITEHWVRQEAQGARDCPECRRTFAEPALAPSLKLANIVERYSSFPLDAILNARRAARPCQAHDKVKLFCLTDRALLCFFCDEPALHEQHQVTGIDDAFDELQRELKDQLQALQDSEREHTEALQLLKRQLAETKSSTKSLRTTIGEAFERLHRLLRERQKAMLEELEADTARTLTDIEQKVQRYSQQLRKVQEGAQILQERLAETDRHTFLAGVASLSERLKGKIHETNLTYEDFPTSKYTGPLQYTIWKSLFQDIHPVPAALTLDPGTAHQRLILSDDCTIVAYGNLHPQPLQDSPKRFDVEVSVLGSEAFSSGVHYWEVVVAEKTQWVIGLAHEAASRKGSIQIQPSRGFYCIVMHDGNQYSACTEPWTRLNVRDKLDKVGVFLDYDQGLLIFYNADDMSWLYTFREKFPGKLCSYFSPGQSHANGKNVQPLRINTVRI
# Sequence of Caspase recruitment domain-containing protein 9 (Homo sapiens) + E3 ubiquitin-protein ligase TRIM62 (Homo sapiens) (Q9H257 whole entry, looked up, the tested form may be a part): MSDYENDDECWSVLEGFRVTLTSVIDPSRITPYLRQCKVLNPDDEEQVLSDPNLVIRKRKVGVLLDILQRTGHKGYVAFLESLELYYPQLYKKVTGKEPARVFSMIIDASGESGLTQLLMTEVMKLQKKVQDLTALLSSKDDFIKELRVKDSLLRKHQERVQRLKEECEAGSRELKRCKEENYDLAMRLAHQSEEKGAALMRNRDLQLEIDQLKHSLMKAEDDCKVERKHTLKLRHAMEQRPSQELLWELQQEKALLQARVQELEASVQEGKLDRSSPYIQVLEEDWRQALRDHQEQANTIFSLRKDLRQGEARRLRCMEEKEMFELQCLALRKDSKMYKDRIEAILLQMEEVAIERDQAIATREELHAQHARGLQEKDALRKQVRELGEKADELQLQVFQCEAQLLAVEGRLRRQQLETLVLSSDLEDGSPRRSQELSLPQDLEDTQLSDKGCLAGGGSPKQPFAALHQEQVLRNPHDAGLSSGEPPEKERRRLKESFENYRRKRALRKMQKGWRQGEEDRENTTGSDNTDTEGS
row,Structure (SMILES),"activity change, negative = inhibition"
1,CCOc1cc2c(C#N)c(N3CCNCC3)nc(N)c2c(N)n1,-2.85%
2,O=C(CN1CCOC1=O)N1CCC2(CCC(=O)N(CCCn3ccnc3)C2)CC1,-6.82%
3,O=C1c2cccnc2C(=O)N1Cc1ccc(S(=O)(=O)NCc2ccco2)cc1,29.2%
4,CC(=O)c1ccc(NC(=O)c2noc3c2CCC3)cc1,-2.31%
5,CCN1CCOC(=O)C1CC(=O)Nc1cccc(C)c1 (stereo unspecified),-1.33%
6,Cc1cncc(-c2ccc(S(N)(=O)=O)cc2F)c1,-3.94%
7,Cc1c(C(=O)OCC2CCCO2)[nH]c2c1C(=O)CC(c1ccco1)C2 (stereo unspecified),-1.75%
8,Cc1ccc(Cc2cnc(N)s2)o1,18.6%
9,O=C(Nc1nncs1)c1cc(-c2ccco2)nc2ccccc12,-5.26%
10,CN(C)C(CN=C1NS(=O)(=O)c2ccccc21)c1ccco1 (stereo unspecified),-0.48%
11,O=C(COC(=O)c1cc(-c2cccs2)nc2ccccc12)NCc1ccco1,-1.49%
12,O=C(Nc1nc(-c2ccccn2)cs1)c1cccc(-n2cnnn2)c1,199%
13,O=C1CS/C(=N\N=C\c2ccco2)N1c1ccccc1,-3.42%
14,Cc1ccc2cc(CN(Cc3ccco3)S(C)(=O)=O)c(=O)[nH]c2c1,5.89%
15,NC(=O)C1(N2CCCCC2)CCN(c2ccc(NC(=O)c3cccc(Cl)c3)cc2C(=O)O)CC1,-49% (active)
16,O=C(COC(=O)c1ccccc1Oc1ccccc1)NCc1ccco1,3.86%
17,COCCC(=O)N1CCCC2(CCN(CCN3CCCC3)C2=O)C1 (stereo unspecified),-7.49%
18,CC1(C)Cc2ccccc2-c2nc(-c3ccccc3)oc(=O)c21,-0.338%

row,Structure (SMILES),"activity change, negative = inhibition"
1,Cc1scc(C(=O)NCc2ccco2)c1-c1ccccc1,1.82%
2,Cc1cc(C)c2c(N)c(C(=O)Nc3cccc4ccccc34)sc2n1,-1.34%
3,OCc1ccc(O)c2ncccc12,-35%
4,N#CCSc1nc2c(c(=O)n1Cc1ccco1)C1(CCCC1)Cc1ccccc1-2,-5.29%
5,O=C(COC(=O)c1ccc(S(=O)(=O)NCc2ccco2)cc1)Nc1ccc(Cl)cn1,-0.897%
6,COc1ccc(-c2nnc(-c3nc(Nc4ccc(NC(C)=O)cc4)c4ccccc4n3)o2)cc1,9.87%
7,CCC1c2ccc(C)n2CCN1C(=O)Nc1ccccc1C(=O)OC (stereo unspecified),22.8%
8,CC1CCN(c2nc(-c3ccco3)c3c(c2C#N)CC(C)(C)OC3)CC1,5.51%
9,Cc1ccc(-c2nn(-c3ccccc3)cc2CN(Cc2ccccc2)C(=O)CCC(=O)O)o1,7.87%
10,CCOC(=O)c1[nH]c(Cc2[nH]c(C(=O)OCC)c(C)c2C)c(C)c1C,-0.0423%
11,C=CC(=O)N1CCCC2(CCN(CCN3CCCC3)C2=O)C1 (stereo unspecified),-70.2% (active)
12,N#Cc1c(-c2ccco2)cc(-c2ccccn2)nc1N,1.52%
13,O=S(=O)(c1ccc2nc(-c3ccco3)c(-c3ccco3)nc2c1)N1CCOCC1,-5.03%
14,CC1=CCC(C(=O)O)C(C(=O)NC2CCCCC2)C1 (stereo unspecified),-6.81%
15,Cc1ccc(N2NC(c3ccc(Br)cc3)=CCC2=O)cc1,-5.75%
16,O=C(Nc1nc(-c2ccco2)c(-c2ccco2)s1)C1CCC1,-9.96%
17,COc1ccc(S(=O)(=O)c2ccccc2)cc1NS(=O)(=O)c1cccc(C(=O)O)c1,-0.344%
18,N#CNc1nc(O)cc(=O)[nH]1,-9.24%
